The target of experiment [1] is human Adenosine Transporter (Adot), SLC29A1 (gene 2030) (UniProt Q99808). Description: NVS_TR_hAdoT: NovaScreen (NVS) Transporter Assay for human Adenosine Transporter (Adot) (AID 2283368). The gist of the method: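 U937-derived membranes, cell-free radioligand binding, filter scintillation 1 h after dosing. 25 uM duplicate screen; hits (e.g. 30% inhibition) run in concentration-response up to 50 uM; loss of signal versus DMSO.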

In experiment [2] the test system is rat Norepinephrine Transporter (NET), gene 83511. Description: NVS_TR_rNET: NovaScreen (NVS) Transporter Assay for rat Norepinephrine Transporter (NET) (AID 2283373). An outline of the steps:
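Rat forebrain membranes; radioligand binding measured by filter-based scintillation counting 1 hour after dosing. Loss of specific binding versus DMSO baseline scored; primary screen in duplicate at 25 uM, actives followed up in concentration series.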

This note sets out measurements from PubChem BioAssay (EPA / NIEHS).

Inconclusive results are not listed. Active and inactive are the calls of the source. Rule for the calls: active = hit-call score of the fitted dose curve at least 0.9, where 1 is the maximum; inconclusive = response in the unintended direction; inactive = score below 0.9.

Chain of human Adenosine Transporter (Adot), SLC29A1 (gene 2030) (Q99808 whole entry, looked up): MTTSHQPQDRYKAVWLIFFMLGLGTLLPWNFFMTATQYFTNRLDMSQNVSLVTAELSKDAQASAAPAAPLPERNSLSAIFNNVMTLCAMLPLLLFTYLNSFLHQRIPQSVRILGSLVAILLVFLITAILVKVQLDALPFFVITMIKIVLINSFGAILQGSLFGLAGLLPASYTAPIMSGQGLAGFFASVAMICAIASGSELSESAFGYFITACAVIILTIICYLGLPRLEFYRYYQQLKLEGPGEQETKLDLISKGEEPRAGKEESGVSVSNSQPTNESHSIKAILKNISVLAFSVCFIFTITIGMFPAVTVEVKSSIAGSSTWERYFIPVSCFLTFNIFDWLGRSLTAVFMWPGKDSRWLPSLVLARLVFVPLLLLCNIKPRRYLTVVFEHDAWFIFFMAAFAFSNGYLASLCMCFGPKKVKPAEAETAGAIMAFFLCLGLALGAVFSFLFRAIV

For `Nc1c(Cl)c(Cl)nc(C(=O)O)c1Cl`, the call in experiment [1] was inactive.

`Cn1c(-c2ccccc2)cc(-c2ccccc2)[n+]1C`: the compound was called inactive in experiment [2].

The AC50 is the midpoint of the concentration-response curve, whichever way the signal moves. In the case of `Cc1cc(C)nc(Nc2ccccc2)n1`, the half-maximal activity concentration (AC50) in experiment [2] is 6.21 µM (active).
